Bioassay records (PubChem BioAssay)
This excerpt belongs to a sample that is enriched for hits.
TDP1 cell noCPT – qHTS for Inhibitors of human tyrosyl-DNA phosphodiesterase 1 (TDP1): qHTS in cells in absence of CPT | hit rate 15% among 420,000 | AID 686978, 2013 | Potency, µM (doses to about 46.2 µM), for inactives: at the top dose activity change, negative = growth inhibition, hits mostly inhibitors | DT40 Tdp1-/- hTDP1 cells, no CPT, ATP luminescence, 48 h; note: potency is the fitted concentration of half-maximal effect; nearly all actives have a fitted effect of over 55% in size
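Compound effects on proliferation are scored in DT40 Tdp1-/-;hTDP1 cells in the absence of CPT. ATP levels (CellTiter-Glo luminescence) are recorded after a ≥48 hr, 37 °C incubation.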
HT1080-NT tox – kills 2HG-producing HT-1080-NT fibrosarcoma cells; HT-1080-NT fibrosarcoma viability, CellTiter-Glo ATP luminescence, 48 h; Potency, µM (series often up to 46.1 µM), without a hit: at the highest dose activity, negative = less viability, usual class: cytotoxic; hit rate 1.6% among 360,000;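 note: NT is the 2HG producing partner of a matched IDH1 knockdown line; potency is the fitted concentration of half-maximal effect; 0% = DMSO-treated cells and -100% = media-only wells without cells; nearly all actives have a fitted effect of over 55% in size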
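750 cells/well, RPMI + 5% FBS; 2 h settle, compound pin-transfer, 48 h at 37 degrees C. CellTiter-Glo 10 min RT, luminescence. Normalized to DMSO and media-only wells.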
HT1080 IDH1KD tx – toxicity to HT-1080 IDH1 knockdown cells (counter line); HT-1080 IDH1 knockdown viability, ATP luminescence, 48 h; Potency, µM (series often up to 46.1 µM), inactives show top-dose activity, negative = toxicity, hits mostly cytotoxic; hit rate 2% among 360,000; AID 686971;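 note: potency is the fitted concentration of half-maximal effect; 0% = DMSO wells and -100% = cell-free medium wells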
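HT-1080-IDH1KD cells (IDH1 knocked down), 750/well in RPMI with 5% FBS, treated with compound 48 h at 37 degrees C. Viability by CellTiter-Glo luminescence, normalised to DMSO and no-cell wells; concentration-response curves classed.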
ALOX12 inh – blocks human arachidonate 12S-lipoxygenase. AID 1671190. P18054. hit rate 1.1% among 580,000. Potency, µM (titrated, usually from 108 µM), for inactives: at the highest dose activity change, negative = inhibition, usual class: inhibitors. purified 12hLO, xylenol orange hydroperoxide absorbance; note: potency is the fitted concentration of half-maximal effect
Target sequence (P18054 whole entry, looked up): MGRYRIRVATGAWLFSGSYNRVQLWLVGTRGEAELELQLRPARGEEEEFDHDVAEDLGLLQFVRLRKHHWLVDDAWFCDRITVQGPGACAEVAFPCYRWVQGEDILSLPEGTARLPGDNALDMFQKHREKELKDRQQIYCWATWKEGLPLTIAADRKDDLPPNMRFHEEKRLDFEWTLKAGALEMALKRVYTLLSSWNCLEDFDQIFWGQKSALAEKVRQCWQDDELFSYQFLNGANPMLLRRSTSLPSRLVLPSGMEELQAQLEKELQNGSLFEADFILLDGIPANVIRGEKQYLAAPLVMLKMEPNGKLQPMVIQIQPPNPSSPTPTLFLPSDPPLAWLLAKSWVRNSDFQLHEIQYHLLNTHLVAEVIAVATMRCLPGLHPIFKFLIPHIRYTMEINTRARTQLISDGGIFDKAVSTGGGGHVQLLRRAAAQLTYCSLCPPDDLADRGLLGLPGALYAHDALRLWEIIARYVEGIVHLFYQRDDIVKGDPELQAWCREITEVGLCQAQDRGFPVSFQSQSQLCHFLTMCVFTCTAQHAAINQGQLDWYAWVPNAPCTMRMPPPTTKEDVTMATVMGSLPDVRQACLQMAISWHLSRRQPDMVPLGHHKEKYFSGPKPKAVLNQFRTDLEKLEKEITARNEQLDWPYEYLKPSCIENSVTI
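Purified human 12hLO (150 nM final) in 25 mM Hepes, 0.01% Triton X-100, pH 7.0 was preincubated 15 min at room temperature with compound. Then 40 uM arachidonic acid was added, 30 min. Hydroperoxide was read by Fe-XO absorbance ratio 573/405 nm.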
IL1B secr inh – inhibitors of inflammasome signaling (IL-1 beta secretion); THP-1 LPS/ATP IL-1B secretion, AlphaLISA, 16 h; active compounds read low; activity change, % at 57.5 µM; hit rate 4.7% among 360,000; AID 743279; in the data active = activity change below about -50%; inconclusive = mostly about -30% to -49%
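Secreted IL-1B measured by AlphaLISA bead assay after 16 h compound exposure of THP-1 cells; compounds (final up to 57.5 uM) added 1 h before LPS (250 ng/mL) and ATP (1.25 mM) stimulation; lower signal means less secretion.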
TDP1 cell CPT – DT40-hTDP1 cell growth loss with CPT | chicken DT40 Tdp1-/-;hTDP1 cells + 20 nM CPT, ATP luminescence, 48 h | Potency, µM (doses to about 46.2 µM), inactives show top-dose activity change, negative = growth inhibition, hits mostly inhibitors | hit rate 12% among 420,000 | AID 686979; note: potency is the fitted concentration of half-maximal effect; nearly all actives have a fitted effect of over 55% in size
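Chicken DT40 Tdp1-/- cells complemented with human TDP1, 400 cells/well, exposed to compounds plus 20 nM camptothecin for at least 48 h at 37 C; viability read as ATP content by CellTiter-Glo luminescence.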
* marks the source's active call; other numbers are inactive results; i = inactive; ? = inconclusive; / = no result shown; [ ] = remark or other dose. Unless noted, calls come from the whole dose curve; as a rule, active = well fitted curve in the direction sought with a large enough effect; inconclusive = small, poorly fitted or top-dose-only effect, or another doubt; inactive = no such curve, though single readings can be large; an effect the other way counts as inactive or inconclusive. Unless noted, % is set by controls: 0 for no effect and ±100 for the full control effect.

SMILES	TDP1 cell noCPT	HT1080-NT tox	HT1080 IDH1KD tx	ALOX12 inh	IL1B secr inh	TDP1 cell CPT
CCC(=O)Nc1nnc(SCC(=O)Nc2ccc3c(c2)OCCO3)s1	?	-16.4%	?	207.4%	i	14.6µM*
c1ccc(Nc2nc(-c3ccccn3)cs2)cc1	7.31µM*	-1.4%	-3.0%	3.3%	?	13µM*
O=C1C(NS(=O)(=O)c2cccs2)=C(N2CCN(c3cccc(C(F)(F)F)c3)CC2)C(=O)c2ccccc21	23.1µM*	?	?	?	-24.0	16.4µM*
Cc1ccc(Cl)cc1N1CCN(C(=O)C2CCN(S(C)(=O)=O)CC2)CC1	5.8µM*	-1.7%	-6.1%	0.8%	-0.2	?
Cc1nc(-c2cnn(-c3ccccc3)c2)c2cc(C)oc2n1	18.4µM*	-8.6%	-8.3%	3.5%	-16.3	?
Cc1cccc(C(=O)N2CC(c3nnc(-c4ccncc4)o3)C3(CCOCC3)C2)c1 (stereo unspecified)	/	/	/	43.8%	/	/
CCc1ccc(NC(=S)NC2CC3CCCC(C2)N3Cc2cccs2)cc1 (stereo unspecified)	?	?	?	?	-90.5*	18.4µM*
CC1(C)CC(=O)C2=C(C1)NC(Nc1nc3ccccc3o1)=NC21CCCC1	-26.1%	11.1%	11.9%	0.0%	64.2	?
FC(F)(F)Oc1ccc(Nc2nc(N3CCOCC3)nc(N3CCOCC3)n2)cc1	16.4µM*	27.6%	7.8%	-9.5%	-4.8	18.4µM*
CC(C)CCN(C(=O)c1csnn1)C(C(=O)NC1CCCC1)c1ccc(F)cc1 (stereo unspecified)	-29.0%	-24.7%	-2.4%	-3.0%	-63.3*	-16.2%
CCCNc1nc2ccccc2nc1C(=O)Nc1ccc(Cl)cc1	/	/	/	-10.6%	/	/
COc1ccc(C(O)C2c3c(cc4c(c3OC)OCO4)CCN2C)c(CO)c1OC (stereo unspecified)	/	/	/	10.8%	/	/
CCOC(=O)N1CCN(CC(O)COc2ccccc2C(C)C)CC1 (stereo unspecified)	?	-0.6%	-3.1%	?	-9.7	?
O=C1CCSc2c1ccc1ccccc21	-0.8%	0.8%	1.4%	-5.6%	11.8	-11.9%
O=C(NCc1ccc(Cl)cc1)C1CCCN(c2ncnc3onc(-c4ccc(F)cc4)c23)C1 (stereo unspecified)	23.1µM*	/	/	-10.1%	/	20.6µM*
CCOC(=O)c1cc(CC)sc1NC(=O)Cn1nnc(-c2ccccc2)n1	/	/	/	3.0%	/	/
COc1ccccc1C(=O)NCCn1cc(SCC(=O)NCC2CCCO2)c2ccccc21 (stereo unspecified)	?	0.4%	-9.8%	-4.3%	-24.2	?
CSc1ccc(/C=N\Nc2nncn2N)cc1	-25.1%	?	20.6µM*	?	-1.8	?
CCN1CCCC1CN(Cc1cc2cc(OC)ccc2[nH]c1=O)C(=O)NCc1ccccc1 (stereo unspecified)	-9.5%	-1.3%	0.7%	-6.1%	-6.0	?
O=C(NC1CCN(C(=O)NCc2ccccc2)CC1)c1ccc(F)cc1	-11.6%	11.1%	15.0%	11.2%	18.1	-1.6%
COc1ccccc1Nc1nc(N(C)c2ccccc2)nc(N)c1[N+](=O)[O-]	?	21.1%	20.7%	/	14.0	2.1%
CC(CNC(=O)C1CCC(C(=O)NCC(C)c2ccccc2)CC1)c1ccccc1 (stereo unspecified)	/	/	/	13.4%	/	/
Cc1cn2nc(C(=O)NC3CCc4ccccc43)cc2c(N2CCCC2)n1 (stereo unspecified)	/	/	/	20.2%	/	/
Cc1onc(-c2c(Cl)cccc2Cl)c1C(=O)N/N=C(\N)COc1ccc(Cl)cc1	5.17µM*	?	?	?	50.3	5.17µM*
Cc1c(C)n(CCO)c2ncn3nc(CSc4nc5ccccc5o4)nc3c12	/	/	/	-3.2%	/	/
SMILES	TDP1 cell noCPT	HT1080-NT tox	HT1080 IDH1KD tx	ALOX12 inh	IL1B secr inh	TDP1 cell CPT
COc1ccc2c(c1)C(=O)N(Cc1ccccc1)C(=O)C2(C)C	-29.9%	-5.2%	-9.2%	1.7%	-14.7	-2.0%
CCN1C(=O)/C(=C/c2ccc(C)s2)SC1=Nc1ccc(OC)cc1	9.2µM*	-13.4%	?	0.0%	-14.9	9.2µM*
N#Cc1ccc(CCC(=O)NCc2cccnc2)cc1	/	/	/	0.0%	/	/
O=C(CCc1cccnc1)Nc1nc(-c2ccc3c(c2)CCO3)cs1	/	/	/	-5.5%	/	/
CC1(OC(=O)C2CCCC2)C(=O)C=C2C=C(c3ccsc3)N(C3CC3)C=C2C1=O (stereo unspecified)	-26.9%	-22.5%	-0.8%	-8.5%	-2.5	?
Cc1occc1C(=O)N1CCN(c2ccccc2)CC1	-0.2%	-0.3%	4.9%	-12.4%	1.7	-23.7%
COc1ccc(C(=O)NC2CCCc3c2cnn3-c2cc(F)cc(F)c2)c(OC)n1 (stereo unspecified)	-16.6%	8.9%	9.8%	-19.1%	13.7	-26.4%
O=C(Nc1ccccc1F)C(Cc1ccccc1)n1cccc1 (stereo unspecified)	14.6µM*	/	/	?	/	?
CC1CCN(S(=O)(=O)c2ccc3nc(Nc4cccc(F)c4)ccc3c2)CC1	20.6µM*	/	/	?	/	20.6µM*
N#Cc1cccc(NC(=O)NCCNC(=O)Nc2cccc(C#N)c2)c1	/	/	/	-1.2%	/	/
CC(C)=NNC(=O)COc1ccc(OCc2ccccc2)cc1	/	/	/	49.0%	/	/
CN(C)C(CNC(=O)c1cc(S(=O)(=O)N(C)c2ccccc2)ccc1Cl)c1cccs1 (stereo unspecified)	6.51µM*	-7.8%	-4.6%	11.1%	-1.7	5.8µM*
CS(=O)Cc1cccc(C(=O)NCC2(c3ccccc3)CCCCC2)c1 (stereo unspecified)	/	/	/	0.3%	/	/
COC(=O)c1sc2nc(C)cc(C)c2c1N	-6.8%	3.0%	-0.3%	-7.9%	-24.1	-23.8%
Cc1cc(C)c2c(CN3CCN(Cc4ccc5c(c4)OCO5)CC3)cc(=O)oc2c1	16.4µM*	-3.7%	-2.1%	?	-3.2	?
Cc1cccc(C)c1NC(=O)CN1CCN(c2ccc(C(F)(F)F)cn2)CC1	11.6µM*	-4.8%	-26.1%	6.3%	6.0	14.6µM*
Cc1nn2cc(-c3cccc(Cl)c3)cnc2c1Cl	14.6µM*	0.0%	?	14.5%	14.2	16.4µM*
O=C(Cc1ccc2c(c1)CCCC2)NNC(=O)c1ccncc1	/	/	/	29.3%	/	/
COc1ccc2c(c1)CC/C(=C/c1ccncc1)C2=O	16.4µM*	-0.5%	-9.9%	/	-104.8*	16.4µM*
